Source: paper PMC5540273 (PLoS ONE, 2017)

The compounds below were run on PDGFRB.
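Note: kd values determined as follow-up on hits from a single-replicate KINOMEscan panel screen.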

Row | SMILES | Kd [nM]
1 | Cc1ccc(NC(=O)Nc2ccc(Cl)cc2)cc1-c1ccc(C(=O)Nc2ccncc2)cc1 [GSK1398472] | 86
2 | Cc1cnc(N)c(/C=C/c2cncc(C(=O)NCCc3ccc(Cl)cc3Cl)c2)c1.Cl [GSK190937] | 140
3 | Cc1ccc(NC(=O)Nc2ccc(Cl)c(C(F)(F)F)c2)cc1-c1ccc(C(=O)Nc2ccncc2)cc1 [GSK1398470] | 270
4 | COc1cccc(NC(=O)Nc2ccc(C)c(-c3ccc(C(=O)Nc4ccncc4)cc3)c2)c1 [GSK1398474] | 40
5 | Cc1ccc(NC(=O)c2ccc(Cl)cc2)cc1-c1ccc(C(=O)Nc2ccncc2)cc1 [GSK1398467] | 9.7
6 | CS(=O)(=O)Cc1ccc(Nc2nccc(-c3c(-c4cccc(NC(=O)C5CCCCC5)c4)nn4ncccc34)n2)cc1 [GSK350559] | 74
7 | Cc1ccc(NC(=O)Nc2ccccc2)cc1-c1ccc(C(=O)Nc2ccncc2)cc1 [GSK1398471] | 28
8 | Cc1ccc(NC(=O)Nc2ccccc2F)cc1-c1ccc(C(=O)Nc2ccncc2)cc1 [GSK1398477] | 47
9 | O=C(Nc1n[nH]c2cc(-c3ccsc3)ccc12)C1CC1 [SB-732932] | 700

The compounds below were run on PIK3C2B.

Row | SMILES | Kd [nM]
10 | COc1cccc(NC(=O)Nc2ccc(C)c(-c3ccc(C(=O)Nc4ccncc4)cc3)c2)c1 [GSK1398474] | > 10000
11 | COc1ccc(Nc2nccc(NCCNC(=O)Nc3cc(C)ccc3C)n2)cc1 [GSK1379899] | > 10000
12 | CNCc1ccc2nc(NC(=O)c3ccc(C(C)(C)C)cc3)cn2c1 | > 10000
13 | Fc1ccc(-c2nc3n(c2-c2ccncc2)CCS3)cc1 [GI98581] | > 10000

The compounds below were run on PIK3CA.

Row | SMILES | Kd [nM]
14 | COc1cccc(NC(=O)Nc2ccc(C)c(-c3ccc(C(=O)Nc4ccncc4)cc3)c2)c1 [GSK1398474] | > 10000
15 | COc1ccc(Nc2nccc(NCCNC(=O)Nc3cc(C)ccc3C)n2)cc1 [GSK1379899] | > 10000
16 | CNCc1ccc2nc(NC(=O)c3ccc(C(C)(C)C)cc3)cn2c1 | > 10000
17 | Fc1ccc(-c2nc3n(c2-c2ccncc2)CCS3)cc1 [GI98581] | > 10000

These compounds were tested on PIK3CB.

Row | SMILES | Kd [nM]
18 | O=C1NC(=O)C(c2ccc(Cl)cc2)=C1Nc1cccc(Cl)c1 [SB-317651] | 160
19 | Cc1c(Cn2c3ccccc3n3c(=O)cc(N4CCOCC4)nc23)cccc1C(F)(F)F [GSK2306394] | 680
20 | O=c1cc(N2CCOCC2)nc2n(Cc3cccc(Cl)c3Cl)c3ccccc3n12 [GSK2299009] | 860
21 | Cc1ccccc1Cn1ccn2c(=O)cc(N3CCOCC3)nc12 [GSK2269905] | 27
22 | CCn1c(-c2c(N)noc2C)nc2cnccc21 [SB-737856] | > 10000
23 | O=c1cc(N2CCOCC2)nc2n(Cc3ccccc3F)ccn12 [GSK2297428] | 180
24 | Cc1c(Cn2c(C)c(C)n3c(=O)cc(N4CCOCC4)nc23)cccc1C(F)(F)F [GSK2328680] | 16

What follows are compounds tested on T1, PIP5K2C.
T1 construct: gene PIP4K2C

Row | SMILES | Kd [nM]
25 | Nc1nccc(-c2c(-c3ccc(F)cc3)ncn2C2CCN(Cc3ccccc3)CC2)n1 [SB-219980] | 93
26 | CS(=O)(=O)Cc1ccc(Nc2nccc(-c3c(-c4cccc(NC(=O)C5CCCCC5)c4)nn4ncccc34)n2)cc1 [GSK350559] | 60
27 | CC(=O)c1c(C)c2cnc(Nc3ccn(C)n3)nc2n(C2CCCC2)c1=O | 110
